# Laboratory results published in PubChem BioAssay (NCI).
# This is part of a sample that, as a whole, favours compounds with a hit. Of some 83,000 tested, about 20% had one in any assay.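 Single-dose data. Exposure time 48 hours. Values below 10 considered active.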 A number with no mark means an inactive call. Activity calls are given as the source filed them.
# Assays:
# Experiment in all cases: NCI-60 one-dose screen, 48 h (100 = growth as untreated, 0 = no growth, -100 = all killed)
# Settings in all cases: 10 µM unless noted
# NCI-H23 lung = test system: NCI-H23 lung
# NCI-H226 lung = test system: NCI-H226 lung
# NCI-H322M lung = test system: NCI-H322M lung
# HOP-62 NSCLC = test system: HOP-62 NSCLC
# NCI-H460 lung = test system: NCI-H460 lung
# HOP-92 NSCLC = test system: HOP-92 NSCLC
# NCI-H522 lung = test system: NCI-H522 lung
# A549/ATCC NSCLC = test system: A549/ATCC NSCLC
# 786-0 renal = test system: 786-0 renal
# COLO 205 colon = test system: COLO 205 colon
# DU-145 prostate = test system: DU-145 prostate
# K-562 leukemia = test system: K-562 leukemia
# MALME-3M melanoma = test system: MALME-3M melanoma
# MDA-MB-231 breast = test system: MDA-MB-231 breast
# RXF 393 renal = test system: RXF 393 renal
# SF-268 CNS = test system: SF-268 CNS
# SF-295 CNS = test system: SF-295 CNS
# SF-539 CNS = test system: SF-539 CNS
# UACC-257 melanoma = test system: UACC-257 melanoma
# M14 melanoma = test system: M14 melanoma
SMILES,growth (NCI-H23 lung),growth (NCI-H226 lung),growth (NCI-H322M lung),growth (HOP-62 NSCLC),growth (NCI-H460 lung),growth (HOP-92 NSCLC),growth (NCI-H522 lung),growth (A549/ATCC NSCLC),growth (786-0 renal),growth (COLO 205 colon),growth (DU-145 prostate),growth (K-562 leukemia),growth (MALME-3M melanoma),growth (MDA-MB-231 breast),growth (RXF 393 renal),growth (SF-268 CNS),growth (SF-295 CNS),growth (SF-539 CNS),growth (UACC-257 melanoma),growth (M14 melanoma)
CC(C)OC(=O)Nc1cc(F)c(F)cc1F,99%,98%,96.3%,99.8%,104%,102%,97.8%,97.8%,107%,113%,110%,111%,89.9%,103%,104%,101%,102%,96.2%,94.8%,93.7%
COc1cc2c(c(OC)c1OC)-c1ccc(NNC(N)=S)c(=O)cc1[C@@H](NC(C)=O)CC2,5.07% (active),27.9%,64.9%,32.7%,-3.14% (active),-6.59% (active),-63.3% (active),15.7%,21.9%,-95.6% (active),-14.5% (active),10.1%,88.4%,20%,-8.91% (active),21.3%,10.6%,-18.4% (active),57.2%,-2.7% (active)
CC(C)=CC/C=C(/C)[C@H]1CC[C@]2(C)[C@@H]1CC[C@@H]1[C@@]3(C)CC/C(=N/O)C(C)(C)[C@@H]3CC[C@]12C,47.5% [100 µM],59.7% [100 µM],77.3% [100 µM],74.2% [100 µM],40.5% [100 µM],53.1% [100 µM],21.3% [100 µM],54.9% [100 µM],58.7% [100 µM],65.8% [100 µM],73.7% [100 µM],33.9% [100 µM],81% [100 µM],50.5% [100 µM],61.3% [100 µM],72% [100 µM],64.2% [100 µM],64% [100 µM],59.5% [100 µM],61.1% [100 µM]
CC[C@]12C=CCN3CC[C@@]4(c5ccc(OC)cc5N(C)[C@H]4[C@@](O)(C(=O)OC)[C@@H]1OC(=O)CCC(=O)O[C@H]1CC[C@H]4[C@@H]5CCC6=CC(=O)CC[C@@H]6[C@H]5CC[C@]14C)[C@@H]32,12.9% [100 µM],-18.3% [100 µM] (active),36.1% [100 µM],21.9% [100 µM],1.51% [100 µM] (active),-20.3% [100 µM] (active),3.35% [100 µM] (active),14.5% [100 µM],10.2% [100 µM],-87.6% [100 µM] (active),26% [100 µM],7.54% [100 µM] (active),-16.4% [100 µM] (active),-39.4% [100 µM] (active),-27.5% [100 µM] (active),31.9% [100 µM],4.5% [100 µM] (active),-40.4% [100 µM] (active),14.8% [100 µM],1.67% [100 µM] (active)
CCCC(NC(=O)OCc1ccccc1)C(=O)O (stereo not given),-1.29% (active),89.5%,121%,111%,97.9%,82.2%,16.2%,79.5%,108%,137%,107%,107%,88.8%,75.9%,90.5%,104%,92.3%,95.9%,36.1%,93.1%
COc1cc2c(=O)[nH]c3cc([N+](=O)[O-])ccc3c2cc1[N+](=O)[O-],55.4%,45%,60.8%,85.5%,14%,45.9%,28.7%,40.5%,70.1%,56.6%,73.4%,49.2%,50.3%,56%,72.2%,63.7%,47.9%,45%,41.7%,76.4%
O=C1COCCN1c1ccc(NCc2cn(Cc3ccccc3)c3ccccc23)cc1,93.7%,-40.1% (active),86.1%,90.7%,31.9%,69.5%,94.1%,81.4%,95.3%,28.8%,102%,57.3%,95.9%,86.7%,46.8%,91.9%,61.7%,91.8%,75.4%,90.2%
